Data from the antibiotic and cytotoxicity screens of Wong et al. (2023).
The campaign covered roughly 39,000 compounds. About 3,300 (8.5%) were called active. The entries come from a sample that favours actives as a whole.

System: HepG2
Assay: cytotoxicity call (relative viability < 0.9)
Conditions: 10 µM

Structure (SMILES)	cytotoxicity call
COc1ccc(S(=O)(=O)N(C)C[C@@H]2Oc3ncc(C#Cc4ccc(OC)c(OC)c4)cc3C(=O)N([C@H](C)CO)C[C@@H]2C)cc1	active
C[C@@H]1CCCCO[C@@H](CN(C)C(=O)C2CCCCC2)[C@H](C)CN([C@H](C)CO)C(=O)c2cc(NC(=O)c3ccncc3)ccc2O1	inactive
C[C@H]1CN([C@@H](C)CO)C(=O)c2cc(NC(=O)Cc3cn(C)c4ccccc34)ccc2O[C@H]1CN(C)Cc1ccc(Oc2ccccc2)cc1	inactive
CC(C)NC(=O)N(C)C[C@@H]1OCc2cnnn2CCCC(=O)N([C@H](C)CO)C[C@H]1C	inactive
CCN1CCN(CC(=O)Nc2ccc(-c3cccc4c(=O)cc(N5CCOCC5)oc34)c3sc4ccccc4c23)CC1	active
CC(=O)NCCOc1ccc(C(=O)O)cc1	inactive
C[C@@H]1CCCCO[C@H](CN(C)C(=O)Nc2ccc(C(F)(F)F)cc2)[C@H](C)CN([C@@H](C)CO)C(=O)c2cc(NS(=O)(=O)c3cccs3)ccc2O1	inactive
C[C@H]1CCCCO[C@H](CN(C)Cc2ccccc2)[C@@H](C)CN([C@@H](C)CO)C(=O)c2cc(NS(=O)(=O)c3ccc(Cl)cc3)ccc2O1	inactive
Cc1noc(C)c1NC(=O)N[C@@H]1C=C[C@H](CC(=O)NCCCN(C)C)O[C@@H]1CO	inactive
Cc1ccc(S(=O)(=O)Nc2ccc3c(c2)C(=O)N([C@@H](C)CO)C[C@H](C)[C@H](CN(C)C(=O)Nc2c(C)noc2C)OCCCC[C@H](C)O3)cc1	inactive
O=C(N[C@@H](c1ccc(-c2ccccc2)cc1)c1cnccn1)C1CCN(Cc2ccc(Cl)c(Cl)c2)CC1	inactive
NNC(=O)c1ccncc1.Nc1ccc(C(=O)O)c(O)c1	active
C[C@@H]1CN([C@@H](C)CO)C(=O)c2cc(NC(=O)Cn3cnnn3)ccc2O[C@H]1CN(C)Cc1ccc(C(=O)Nc2ccccc2N)cc1	inactive
Cc1noc(C)c1NC(=O)Nc1ccc2c(c1)C(=O)N([C@H](C)CO)C[C@@H](C)[C@@H](CN(C)CC1CCCCC1)OCCCC[C@H](C)O2	inactive
CC(C)NC(=O)Nc1ccc2c(c1)CC(=O)N([C@H](C)CO)C[C@@H](C)[C@@H](CN(C)Cc1ccc3c(c1)OCO3)O2	inactive
Nn1c(-c2ccncc2)n[nH]c1=S	inactive
Cc1ccc(S[C@]2(C(=O)NC3CC3)CC(=O)N(C3Cc4ccccc4C3)[C@@H]2c2ccc(CO)cc2I)cc1	inactive
C[C@H](CO)N1C[C@H](C)[C@@H](CN(C)Cc2ccc(C(=O)O)cc2)Oc2c(NC(=O)c3cnccn3)cccc2C1=O	inactive
CC(=O)N(C)C1(c2ccccc2)CCN(CCC[C@]2(c3ccc(Cl)c(Cl)c3)CCCN(C(=O)c3ccccc3)C2)CC1	active
COc1ccc(S(=O)(=O)N(C)C[C@H]2Oc3ccc(NS(=O)(=O)c4ccc(F)cc4)cc3CC(=O)N([C@H](C)CO)C[C@@H]2C)cc1	inactive
Nc1ncnc2c1ncn2[C@@H]1O[C@H](COP(=O)(O)OP(=O)(O)OP(=O)(O)OP(=O)(O)OC[C@H]2O[C@@H](n3cnc4c(N)ncnc43)[C@H](O)[C@@H]2O)[C@@H](O)[C@H]1O	active

Structure (SMILES)	cytotoxicity call
C[C@H](O)C#Cc1ccc2c(c1)O[C@@H](CN(C)C(=O)C1CCCCC1)[C@H](C)CN([C@H](C)CO)S2(=O)=O	inactive
COc1cccc(S(=O)(=O)N(C)C[C@@H]2Oc3ncc(-c4cccc(C(=O)N(C)C)c4)cc3C(=O)N([C@@H](C)CO)C[C@H]2C)c1	inactive
O=C(CCCCCCC(=O)Nc1ccc([C@H]2O[C@@H](CSc3nc4ccccc4o3)C[C@H](c3ccccc3)O2)cc1)NO	active
Cc1c2oc3c(C)ccc(C(=O)OC(C)C4NC(=O)C(C(C)C)N(C)C(=O)CN(C)C(=O)C5CCCN5C(=O)C(C(C)C)NC4=O)c3nc-2c(C(=O)OC(C)C2NC(=O)C(C(C)C)N(C)C(=O)CN(C)C(=O)C3CCCN3C(=O)C(C(C)C)NC2=O)c(N)c1=O (stereo not drawn)	active
COCC#Cc1ccc2c(c1)O[C@H](CN(C)Cc1ccc(F)cc1)[C@H](C)CN([C@@H](C)CO)S2(=O)=O	inactive
C[C@H](CO)N1C[C@H](C)[C@@H](CN(C)Cc2ccc3c(c2)OCO3)Oc2ccc(NC(=O)Nc3ccc(C(F)(F)F)cc3)cc2C1=O	active
C[C@@H]1CN([C@@H](C)CO)C(=O)c2cc(NC(=O)C3CCCCC3)ccc2O[C@@H](C)CCCCO[C@@H]1CN(C)Cc1ccc(C(F)(F)F)cc1	inactive
CC(C)NC(=O)Nc1cccc2c1O[C@H](CN(C)Cc1ccc3c(c1)OCO3)[C@H](C)CN([C@@H](C)CO)C2=O	inactive
Cc1noc(C)c1NC(=O)N(C)C[C@@H]1Oc2c(NC(=O)NC(C)C)cccc2C(=O)N([C@H](C)CO)C[C@@H]1C	inactive
C[C@@H]1CN([C@@H](C)CO)C(=O)CCCn2cc(nn2)CO[C@H]1CN(C)S(=O)(=O)c1ccc(Cl)cc1	inactive
C[C@H](CO)N1C[C@H](C)[C@@H](CN(C)C(=O)C2CCCCC2)OCCCC[C@H](C)Oc2ccc(NC(=O)CCC(F)(F)F)cc2C1=O	inactive
C[C@@H]1COC(=O)[C@@H](NC(=O)OCC2c3ccccc3-c3ccccc32)CC=CC[C@H](CC(=O)NCCO)C(=O)N1	inactive
COc1cc(-c2cc(=O)c3c(s2)N(c2ccc(OC)c(OC)c2)[C@@H](c2ccc(O)c(OC)c2)CC3=O)ccc1O	inactive
C[C@@H]1CCCCO[C@H](CN(C)C(=O)Nc2ccc(F)cc2)[C@@H](C)CN([C@@H](C)CO)C(=O)c2cc(NS(=O)(=O)c3ccc(F)cc3)ccc2O1	active
Cc1noc(C)c1NC(=O)N(C)C[C@H]1Oc2ccc(NS(=O)(=O)c3ccccc3)cc2C(=O)N([C@H](C)CO)C[C@@H]1C	inactive
CO[C@@H]1CN(C)C(=O)c2cc(NC(=O)NC3CCCCC3)ccc2OC[C@H](C)N(CCc2ccccc2)C[C@H]1C	active
Cc1ccc(S(=O)(=O)Nc2ccc3c(c2)CC(=O)N([C@@H](C)CO)C[C@@H](C)[C@@H](CN(C)Cc2ccncc2)O3)cc1	inactive
C[C@@H]1OC2=C(Cl)C(=O)N3CCC[C@H]3C[C@@]21O	inactive
OC[C@H]1CN(Cc2ccccc2)CCO1	inactive
COc1ccc(CN(C)C[C@H]2OCCCC[C@@H](C)Oc3ccc(NC(=O)c4ccccc4)cc3C(=O)N([C@@H](C)CO)C[C@H]2C)cc1	inactive
